Test results taken from the supplement of paper PMC8285479.
Where a name gives a salt, the structure may show the parent alone. ± gives the standard deviation of the averaged measurements. Over roughly 1,900 compounds, “normalised cell viability (NPI; 0 = phenylarsine oxide control, 1 = DMSO control)” has its median near 1; the lowest 2% begin near 0.039. What follows is part of a selection rich in the lowest values, with near analogues and random picks from the rest.

Tested on: NCI-H1944
Assay: normalised cell viability (NPI; 0 = phenylarsine oxide control, 1 = DMSO control) (fraction of DMSO control); NCI-H1944 is a non-small cell lung cancer line; higher = more viable cells (less compound toxicity)
Settings: 6 days
[1] = glucocorticoid arm: hydrocortisone 2.75 uM co-treatment, compound 1 µM
[2] = glucocorticoid arm: hydrocortisone 2.75 uM co-treatment, compound 5 µM
[3] = glucocorticoid arm: hydrocortisone 2.75 uM pre-treated 2 days and continued, compound 1 µM
[4] = glucocorticoid arm: hydrocortisone 2.75 uM pre-treated 2 days and continued, compound 5 µM
[5] = glucocorticoid arm: vehicle, compound 1 µM
[6] = glucocorticoid arm: vehicle, compound 5 µM
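Note: CTB read-out in 384-well plates, triplicate wells, NPI normalised per plate against 1 µM phenylarsine oxide (0) and 0.1% DMSO (1) controls.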

In the case of `CCOC(=O)[C@]12CC1/C(=N\O)c1ccccc1O2` (stereo not given in full), the normalised cell viability [1] is reported as 1.017 ± 0.0058, the normalised cell viability [2] is reported as 1.01 ± 0.024 and the normalised cell viability [3] is reported as 1.007 ± 0.0058. For the same molecule, the normalised cell viability [4] was 1.02, the normalised cell viability [5] was 0.997 ± 0.013 and the normalised cell viability [6] was 1.002 ± 0.0068.
Work on `C[N+](C)(C)CCO.[Br-]` [Choline bromide] yielded a normalised cell viability [1] of 1.017 ± 0.0058, a normalised cell viability [2] of 1 ± 0.019 and a normalised cell viability [3] of 1.017 ± 0.0058. The normalised cell viability [4] was 1.02, the normalised cell viability [5] was 0.995 ± 0.0078 and the normalised cell viability [6] was 0.998 ± 0.014.
For `CC(C(=O)Nc1cccc(/N=C/c2c(O)ccc3ccccc23)c1)c1ccccc1` (stereo not given) [Salermide], the normalised cell viability [1] was 0.999 ± 0.014, the normalised cell viability [2] was 1.01 ± 0.02 and the normalised cell viability [3] was 0.9942 ± 0.0055. It also gave a normalised cell viability [4] of 1 ± 0.035, a normalised cell viability [5] of 0.9967 ± 0.0083 and a normalised cell viability [6] of 1.002 ± 0.01.
Work on `O=C(c1ccc(F)cc1)N1CCCC(c2nc(-c3ccc(F)cc3)no2)C1` (stereo not given) yielded a normalised cell viability [1] of 1.03 ± 0.015, a normalised cell viability [2] of 1.023 ± 0.0058 and a normalised cell viability [3] of 1.02 ± 0.011. For the same molecule, the normalised cell viability [4] was 1.013 ± 0.0058, the normalised cell viability [5] was 1.01 and the normalised cell viability [6] was 1.001 ± 0.0078.
Molecule `Cn1ncnc1[C@H]1c2n[nH]c(=O)c3cc(F)cc(c23)N[C@@H]1c1ccc(F)cc1` has a normalised cell viability [1] of 0.996 ± 0.012, a normalised cell viability [2] of 0.934 ± 0.028 and a normalised cell viability [3] of 1.01 ± 0.017. For the same molecule, the normalised cell viability [4] was 1.05 ± 0.015, the normalised cell viability [5] was 0.436 ± 0.0095 and the normalised cell viability [6] was 0.28 ± 0.016.
`CCN(CC)CCCC(C)Nc1ccnc2cc(Cl)ccc12` (stereo not given) [Chloroquine diphosphate] showed a normalised cell viability [1] of 1 ± 0.015, a normalised cell viability [2] of 0.752 ± 0.026 and a normalised cell viability [3] of 1.001 ± 0.009. For the same molecule, the normalised cell viability [4] was 0.963 ± 0.04, the normalised cell viability [5] was 0.9793 ± 0.0076 and the normalised cell viability [6] was 0.947 ± 0.013.
In the case of `CCN(CC)CCCC(C)Nc1c2ccc(Cl)cc2nc2ccc(OC)cc12` (stereo not given) [Quinacrine dihydrochloride], the normalised cell viability [1] is reported as 0.999 ± 0.021, the normalised cell viability [2] is reported as 0.00304 ± 0.0019 and the normalised cell viability [3] is reported as 1.01 ± 0.023. For the same molecule, the normalised cell viability [4] was 1.01 ± 0.014, the normalised cell viability [5] was 0.995 ± 0.014 and the normalised cell viability [6] was 0.00159 ± 0.0012.
`CS(=O)(=O)CCNCc1ccc(-c2ccc3ncnc(Nc4ccc(OCc5cccc(F)c5)c(Cl)c4)c3c2)o1` [Lapatinib Ditosylate (Tykerb)] gave a normalised cell viability [1] of 0.945 ± 0.0092, a normalised cell viability [2] of 0.916 ± 0.017 and a normalised cell viability [3] of 0.981 ± 0.021. It also gave a normalised cell viability [4] of 0.938 ± 0.028, a normalised cell viability [5] of 0.911 ± 0.02 and a normalised cell viability [6] of 0.868 ± 0.022.
For `C=CC(=O)Nc1ccc2ncnc(Nc3ccc(OCc4cccc(F)c4)c(Cl)c3)c2c1`, the normalised cell viability [1] was 0.905 ± 0.016, the normalised cell viability [2] was 0.854 ± 0.043 and the normalised cell viability [3] was 0.92 ± 0.014. The normalised cell viability [4] was 0.93 ± 0.023, the normalised cell viability [5] was 0.815 ± 0.021 and the normalised cell viability [6] was 0.623 ± 0.016.
Work on `CS(=O)(=O)CCNCc1ccc(-c2ccc3ncnc(Nc4ccc(OCc5cccc(F)c5)c(Cl)c4)c3c2)o1` [Lapatinib ditosylate; Lapatinib; Lapatinib Ditosylate] yielded a normalised cell viability [1] of 0.9643 ± 0.0055, a normalised cell viability [2] of 0.00258 ± 0.00055 and a normalised cell viability [3] of 0.968 ± 0.014. It also gave a normalised cell viability [4] of 0.0327 ± 0.0022, a normalised cell viability [5] of 0.947 ± 0.0092 and a normalised cell viability [6] of 0.00168 ± 0.00026.
`CCCCC#Cc1nc(N)c2ncn([C@@H]3O[C@H](C(=O)NCC)[C@@H](O)[C@H]3O)c2n1` showed a normalised cell viability [1] of 1.01 ± 0.015, a normalised cell viability [2] of 0.979 ± 0.011 and a normalised cell viability [3] of 1.007 ± 0.0058. It also gave a normalised cell viability [4] of 1.01 ± 0.014, a normalised cell viability [5] of 1.01 and a normalised cell viability [6] of 1.003 ± 0.0058.
With `O=c1[nH]cc(F)c(=O)[nH]1` [5-Fluorouracil; Fluorouracil] the normalised cell viability [1] was 1.043 ± 0.0058, the normalised cell viability [2] was 0.706 ± 0.037 and the normalised cell viability [3] was 1.01 ± 0.015. The normalised cell viability [4] was 0.838 ± 0.011, the normalised cell viability [5] was 0.971 ± 0.0044 and the normalised cell viability [6] was 0.522 ± 0.032.
In the case of `O=c1[nH]cc(F)c(=O)[nH]1` [5-Fluorouracil], the normalised cell viability [1] is reported as 0.98 ± 0.002, the normalised cell viability [2] is reported as 0.766 ± 0.0085 and the normalised cell viability [3] is reported as 0.981 ± 0.012. For the same molecule, the normalised cell viability [4] was 0.984 ± 0.015, the normalised cell viability [5] was 0.9837 ± 0.0084 and the normalised cell viability [6] was 0.729 ± 0.03.
For `CN(C(Cc1ccc(OS(=O)(=O)c2cccc3cnccc23)cc1)C(=O)N1CCN(c2ccccc2)CC1)S(=O)(=O)c1cccc2cnccc12` (stereo not given), the normalised cell viability [1] was 1.02 ± 0.011, the normalised cell viability [2] was 0.993 ± 0.015 and the normalised cell viability [3] was 1.007 ± 0.0058. It also gave a normalised cell viability [4] of 0.974 ± 0.029, a normalised cell viability [5] of 1.01 and a normalised cell viability [6] of 1.01.
For `CN1CC[C@H](c2c(O)cc(O)c3c(=O)cc(-c4ccccc4Cl)oc23)[C@H](O)C1` [Flavopiridol (Alvocidib)], the normalised cell viability [1] was 0.0613 ± 0.0073, the normalised cell viability [2] was 0.0242 ± 0.0072 and the normalised cell viability [3] was 0.109 ± 0.015. For the same molecule, the normalised cell viability [4] was 0.0932 ± 0.025, the normalised cell viability [5] was 0.0171 ± 0.0043 and the normalised cell viability [6] was 0.00703 ± 0.0012.
For `CN1CC[C@H](c2c(O)cc(O)c3c(=O)cc(-c4ccccc4Cl)oc23)[C@H](O)C1` [Flavopiridol hydrochloride], the normalised cell viability [1] was 0.0447 ± 0.0058, the normalised cell viability [2] was 0.0238 ± 0.0012 and the normalised cell viability [3] was 0.066 ± 0.0098. The normalised cell viability [4] was 0.0883 ± 0.016, the normalised cell viability [5] was 0.0103 ± 0.0015 and the normalised cell viability [6] was 0.00802 ± 0.0019.
With `CN1CC[C@@H](c2c(O)cc(O)c3c(=O)cc(-c4ccccc4Cl)oc23)[C@@H]1CO` the normalised cell viability [1] was 0.183 ± 0.011, the normalised cell viability [2] was 0.031 ± 0.004 and the normalised cell viability [3] was 0.601 ± 0.026. The normalised cell viability [4] was 0.0698 ± 0.0051, the normalised cell viability [5] was 0.0431 ± 0.0039 and the normalised cell viability [6] was 0.00913 ± 0.002.
`COc1ccc(CCN(C)CCCC(C#N)(c2cc(OC)c(OC)c(OC)c2)C(C)C)cc1OC` (racemic) [(±)-Methoxyverapamil hydrochloride] showed a normalised cell viability [1] of 1.007 ± 0.0058, a normalised cell viability [2] of 0.998 ± 0.039 and a normalised cell viability [3] of 1.01 ± 0.01. It also gave a normalised cell viability [4] of 1.01 ± 0.019, a normalised cell viability [5] of 0.9847 ± 0.0042 and a normalised cell viability [6] of 0.999 ± 0.018.
Molecule `Cc1cnc(NC(=O)Nc2cc(Br)c(C)cc2OC[C@@H]2CNCCO2)cn1` has a normalised cell viability [1] of 1.03 ± 0.015, a normalised cell viability [2] of 0.827 ± 0.041 and a normalised cell viability [3] of 1.04 ± 0.015. It also gave a normalised cell viability [4] of 1.04 ± 0.011, a normalised cell viability [5] of 0.776 ± 0.01 and a normalised cell viability [6] of 0.334 ± 0.027.
`CCCCCCCCCCCCCCCc1cccc(OCC)c1C(=O)Nc1ccc(Cl)c(C(F)(F)F)c1` was tested, and the normalised cell viability [1] was 1.01 ± 0.014, the normalised cell viability [2] was 1.01 ± 0.011 and the normalised cell viability [3] was 1.01 ± 0.02. For the same molecule, the normalised cell viability [4] was 1.02 ± 0.016, the normalised cell viability [5] was 0.9997 ± 0.0097 and the normalised cell viability [6] was 1 ± 0.0054.
For `N#C[C@@H]1CCCN1C(=O)CNC12CC3CC(CC(O)(C3)C1)C2` [Vildagliptin (LAF-237)], the normalised cell viability [1] was 0.994 ± 0.0087, the normalised cell viability [2] was 1 ± 0.011 and the normalised cell viability [3] was 0.9973 ± 0.0046. For the same molecule, the normalised cell viability [4] was 1.004 ± 0.01, the normalised cell viability [5] was 0.998 ± 0.012 and the normalised cell viability [6] was 1.01.
`CN1CCN(S(=O)(=O)c2ccc(-c3cnc(N)c(C(=O)Nc4cccnc4)n3)cc2)CC1` was tested, and the normalised cell viability [1] was 1.113 ± 0.011, the normalised cell viability [2] was 1.2 ± 0.015 and the normalised cell viability [3] was 1.1 ± 0.011. For the same molecule, the normalised cell viability [4] was 1.1 ± 0.021, the normalised cell viability [5] was 0.743 ± 0.0076 and the normalised cell viability [6] was 0.959 ± 0.021.
Work on `CS(=O)(=O)N1CCN(Cc2cc3nc(-c4cccc5[nH]ncc45)nc(N4CCOCC4)c3s2)CC1` yielded a normalised cell viability [1] of 1.02 ± 0.022, a normalised cell viability [2] of 1.05 ± 0.015 and a normalised cell viability [3] of 1.02 ± 0.011. It also gave a normalised cell viability [4] of 1.05 ± 0.015, a normalised cell viability [5] of 0.998 ± 0.012 and a normalised cell viability [6] of 1.005 ± 0.0087.
Work on `Cc1c(CN2CCN(C(=O)[C@H](C)O)CC2)sc2c(N3CCOCC3)nc(-c3cnc(N)nc3)nc12` yielded a normalised cell viability [1] of 0.631 ± 0.017, a normalised cell viability [2] of 0.433 ± 0.034 and a normalised cell viability [3] of 0.59 ± 0.02. For the same molecule, the normalised cell viability [4] was 0.399 ± 0.076, the normalised cell viability [5] was 0.757 ± 0.035 and the normalised cell viability [6] was 0.552 ± 0.033.
With `COc1ccc(-c2nc(N3CCOCC3)c3sc(CN(C)c4ncc(C(=O)NO)cn4)cc3n2)cn1` the normalised cell viability [1] was 0.00442 ± 0.0038, the normalised cell viability [2] was 0.00164 ± 0.00085 and the normalised cell viability [3] was 0.0384 ± 0.044. The normalised cell viability [4] was 0.00149 ± 0.001, the normalised cell viability [5] was 0.00371 ± 0.0034 and the normalised cell viability [6] was 0.000104 ± 0.00053.
